Experimental data from PubChem BioAssay (EPA / NIEHS).
Records with an inconclusive call do not appear. Calls of active or inactive are those of the source. The calls were made as follows, unless noted: active = hit-call score of the fitted dose curve at least 0.9, where 1 is the maximum; inactive = score below 0.9.

Tests used:
[1] = biological target: Glucocorticoid receptor (Homo sapiens) (UniProt P04150); experiment: ATG_GR_TRANS: Attagene TRANS-FACTORIAL HepG2 Assay for human Glucocorticoid Receptor (GR) (AID 2282978; active = hit-call score of the fitted dose curve at least 0.9, where 1 is the maximum;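 also: activators score as hits since higher reporter transcript over DMSO is fitted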); settings: HepG2 Attagene TRANS GR reporter, mRNA transcription
In short: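 Transient MRTU transfection of HepG2 (GAL4-UAS reporters, exogenous NR-GAL4 chimeras), 24 h dosing. Readout: reporter transcript via RT-PCR + capillary electrophoresis fluorescence. Positive direction vs DMSO baseline.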

[2] = biological target: Oxysterols receptor LXR-alpha (Homo sapiens) (UniProt Q13133); experiment: ATG_LXRa_TRANS: Attagene TRANS-FACTORIAL HepG2 Assay for human Liver X Receptor alpha (LXRa) (AID 2282980; active = hit-call score of the fitted dose curve at least 0.9, where 1 is the maximum); settings: HepG2 Attagene TRANS reporter, LXRa transactivation
In short: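 HepG2 cells transiently transfected with GAL4-UAS reporter units for chimeric NR-Gal4 proteins, exposed to chemicals for 24 h. Reporter mRNA quantified by RT-PCR and capillary electrophoresis; gain of signal fitted relative to DMSO.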

[3] = biological target: Oxysterols receptor LXR-beta (Homo sapiens) (UniProt P55055); experiment: ATG_LXRb_TRANS: Attagene TRANS-FACTORIAL HepG2 Assay for human Liver X Receptor beta (LXRb) (AID 2282981; active = hit-call score of the fitted dose curve at least 0.9, where 1 is the maximum); settings: HepG2 Attagene TRANS GAL4-LXRb reporter, mRNA
In short: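 After 24 h of chemical treatment, transfected HepG2 cells yield total RNA; reporter cDNA is PCR-amplified, FAM-labelled, HpaI-cut and run on capillary electrophoresis. Signal reflects chimeric LXRb-Gal4 activity on GAL4-UAS reporters.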

[4] = ATG_M_06_TRANS: Attagene TRANS-FACTORIAL HepG2 Assay for M06 Transcription Factor (Internal Marker) (AID 2282983; active = hit-call score of the fitted dose curve at least 0.9, where 1 is the maximum); settings: HepG2 Attagene TRANS M06 internal marker reporter
In short: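 mRNA levels of a reporter transcript, quantified as FAM fluorescence on capillary electrophoresis, served as readout. HepG2 cells expressing exogenous GAL4-chimera reporter constructs were exposed for 24 h. Gain of signal over DMSO was evaluated.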

[5] = biological target: Nuclear receptor subfamily 4 group A member 2 (Homo sapiens) (UniProt P43354); experiment: ATG_NURR1_TRANS: Attagene TRANS-FACTORIAL HepG2 Assay for human Nuclear Receptor Related Protein 1 (NURR1) (AID 2282985; active = hit-call score of the fitted dose curve at least 0.9, where 1 is the maximum); settings: HepG2 Attagene TRANS reporter, mRNA readout
In short: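 Measures transcriptional activation by an exogenous NR-Gal4 chimera in transfected HepG2 liver cells. After 24 h, reporter RNA is reverse-transcribed, amplified and resolved by capillary electrophoresis; DMSO defines baseline.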

[6] = biological target: Transcriptional activator Myb (Homo sapiens) (UniProt P10242); experiment: ATG_Myb_CIS: Attagene CIS-FACTORIAL HepG2 Assay for human Myeloblastosis (Myb) Proto-Oncogene Transcription Factor (AID 2282986); settings: HepG2 Attagene CIS-FACTORIAL Myb reporter transcription; actives raise or lower the signal
In short: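 HepG2, transient MRTU transfection (cis-element promoters, endogenous TF activity), 24 h compound exposure. Readout: reporter mRNA via RT-PCR, 6-FAM labeling, HpaI digest, capillary electrophoresis. Gain/loss fit vs DMSO.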

[7] = biological target: Nuclear respiratory factor 1 (Homo sapiens) (UniProt Q16656); experiment: ATG_NRF1_CIS: Attagene CIS-FACTORIAL HepG2 Assay for human Nuclear Respiratory Factor 1 (NRF1) Orphan Gene (AID 2282987); settings: HepG2 NRF1 cis-element reporter, Attagene multiplex; actives raise or lower the signal
In short: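 Endogenous NRF1-driven reporter transcription measured in transiently transfected human HepG2 liver cells. Readout: reporter mRNA by RT-PCR and capillary electrophoresis with fluorescence detection, 24 h post-dosing. Gain or loss of signal fitted relative to DMSO baseline.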

[8] = ATG_NFI_CIS: Attagene CIS-FACTORIAL HepG2 Assay for human Nuclear Factor I (NFI) (AID 2282989); settings: HepG2 cis-regulatory reporter, NFI response element transcription; actives raise or lower the signal
In short: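 HepG2 cells transiently transfected with cis-element-driven multiplexed reporter transcription units, dosed for 24 h. Reporter mRNA quantified by RT-PCR, fluorescent labelling, HpaI digestion and capillary electrophoresis; bidirectional fit versus DMSO baseline.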

[9] = ATG_NF_kB_CIS: Attagene CIS-FACTORIAL HepG2 Assay for human Nuclear Factor Kappa B (NF-kB) (AID 2282991); settings: HepG2 Attagene cis-factorial NF-kB reporter mRNA; actives raise or lower the signal
In short: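 Read-out: reporter transcript levels quantified by RT-PCR plus capillary electrophoresis of 6-FAM-labelled, HpaI-cut fragments. Transfected HepG2 cells, 24 h compound exposure, endogenous NF-kB-driven cis element; gain or loss scored versus DMSO.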

[10] = ATG_NRF2_ARE_CIS: Attagene CIS-FACTORIAL HepG2 Assay for human Nuclear Factor Erythroid 2 Related Factor 2 (NFR2) response to Antioxidant Response Elements (ARE) (AID 2282992); settings: HepG2 Attagene ARE/NRF2 reporter, transcription factor activity; actives raise or lower the signal
In short: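 Endogenous transcription factor activity read out as reporter transcript levels (RT-PCR plus capillary electrophoresis, fluorescence) in transiently transfected HepG2 cells. Measured at 24 h after dosing; gain or loss of signal fitted versus DMSO.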

[11] = ATG_Oct_MLP_CIS: Attagene CIS-FACTORIAL HepG2 Assay for human Octamer-Binding Transcription Factor (Oct) (AID 2282993); settings: HepG2 Attagene cis-factorial Oct reporter, mRNA; actives raise or lower the signal
In short: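 HepG2 cells transiently transfected with cis-promoter-driven multiplexed reporter transcription units, dosed for 24 h. Reporter mRNA quantified by RT-PCR, fluorescent labelling, HpaI digestion and capillary electrophoresis; bidirectional fits versus DMSO baseline.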

[12] = biological target: Cellular tumor antigen p53 (Homo sapiens) (UniProt P04637); experiment: ATG_p53_CIS: Attagene CIS-FACTORIAL HepG2 Assay for human p53 Transcription Factor (AID 2282994); settings: HepG2 p53 cis-element reporter, Attagene mRNA; actives raise or lower the signal
In short: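 Endogenous p53 activity read in transiently transfected HepG2 from a cis-element-driven reporter transcript after 24 h exposure. RNA reverse-transcribed, PCR-amplified, fluorescently labelled and sized by capillary electrophoresis; gain or loss fitted against DMSO baseline.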

[13] = BSK_3C_TissueFactor: BioMAP Diversity Plus: 3C Assay for Tissue Factor Biomarker Activity (AID 2282997); settings: BioMAP 3C HUVEC, tissue factor biomarker readout; actives raise or lower the signal
In short: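 Tissue Factor measured by ELISA, 24 h after treatment of primary HUVEC in the BioMAP 3C setting.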

[14] = BSK_3C_uPAR: BioMAP Diversity Plus: 3C Assay for Urokinase-type plasminogen activator receptor (uPAR) Biomarker Activity (AID 2282998); settings: BioMAP 3C HUVEC, uPAR biomarker ELISA; actives raise or lower the signal
In short: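 Human umbilical vein endothelial primary cells were exposed to test chemical for 24 h. Cell-surface uPAR was then quantified by ELISA, and responses were fitted bidirectionally against DMSO as negative control and baseline.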

[15] = BSK_3C_VCAM1: BioMAP Diversity Plus: 3C Assay for Vascular cell adhesion molecule 1 (VCAM1) Biomarker Activity (AID 2282999); settings: BioMAP 3C HUVEC, VCAM1 ELISA, cytokine-stimulated; actives raise or lower the signal
In short: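 Activity fitted in both directions relative to DMSO, with ELISA measurement of the surface marker on primary HUVEC (3C) at 24 h post-treatment; parallel SRB staining (0.1% SRB, TCA-fixed, 560 nm) flagged overt cytotoxicity.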

[16] = biological target: Bile acid receptor (Homo sapiens) (UniProt Q96RI1); experiment: ATG_FXR_TRANS: Attagene TRANS-FACTORIAL HepG2 Assay for Farnesoid X Receptor (FXR) (AID 2282979; active = hit-call score of the fitted dose curve at least 0.9, where 1 is the maximum;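 also: hits raise reporter mRNA above DMSO so AC50 marks FXR activation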); settings: HepG2 Attagene TRANS FXR-GAL4 reporter transcription
In short: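 HepG2 cells were transiently transfected with GAL4-UAS reporters driven by chimeric NR-Gal4 proteins and dosed for 24 h. Reporter mRNA was quantified by RT-PCR, fluorescent labelling, HpaI digestion and capillary electrophoresis, with gain of signal scored versus DMSO.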

[17] = ATG_M_32_TRANS: Attagene TRANS-FACTORIAL HepG2 Assay for M32 Transcription Factor (Internal Marker) (AID 2282984; active = hit-call score of the fitted dose curve at least 0.9, where 1 is the maximum;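 also: transcript level of a background control reporter unit measured by RT-PCR and capillary electrophoresis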); settings: HepG2 Attagene TRANS M32 internal marker reporter
In short: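 Cell-based TRANS-format assay in HepG2: exogenous chimeric GAL4 reporter units transiently expressed, compounds applied 24 h. Reporter mRNA detected by RT-PCR plus capillary electrophoresis; this readout is an internal background marker.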

[18] = biological target: Myc proto-oncogene protein (Homo sapiens) (UniProt P01106); experiment: ATG_Myc_CIS: Attagene CIS-FACTORIAL HepG2 Assay for human Myelocytomatosis (Myc) Proto-Oncogene Transcription Factor (AID 2282990); settings: HepG2, Attagene cis-reporter transcription factor activity; actives raise or lower the signal
In short: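 After 24 h chemical treatment of HepG2 cells carrying multiplexed cis-regulated reporter constructs, reporter transcripts quantified by RT-PCR and capillary electrophoresis of fluorescent fragments. Gain or loss fitted against DMSO baseline.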

[19] = biological target: Hepatocyte nuclear factor 4-alpha (Homo sapiens) (UniProt P41235); experiment: ATG_HNF4a_TRANS: Attagene TRANS-FACTORIAL HepG2 Assay for human Hepatocyte Nuclear Factor 4 alpha (HNF4a) (AID 2282982; active = hit-call score of the fitted dose curve at least 0.9, where 1 is the maximum); settings: HepG2 HNF4a transactivation reporter, mRNA readout
In short: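 Multiplexed reporter assay: transfected HepG2, 24 h exposure, total RNA → oligo(dT) RT → PCR → 6-FAM extension → HpaI digest → CE fluorescence. DMSO = negative control.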

Measured: AC50

Chain of Cellular tumor antigen p53 (Homo sapiens) (P04637 whole entry, looked up): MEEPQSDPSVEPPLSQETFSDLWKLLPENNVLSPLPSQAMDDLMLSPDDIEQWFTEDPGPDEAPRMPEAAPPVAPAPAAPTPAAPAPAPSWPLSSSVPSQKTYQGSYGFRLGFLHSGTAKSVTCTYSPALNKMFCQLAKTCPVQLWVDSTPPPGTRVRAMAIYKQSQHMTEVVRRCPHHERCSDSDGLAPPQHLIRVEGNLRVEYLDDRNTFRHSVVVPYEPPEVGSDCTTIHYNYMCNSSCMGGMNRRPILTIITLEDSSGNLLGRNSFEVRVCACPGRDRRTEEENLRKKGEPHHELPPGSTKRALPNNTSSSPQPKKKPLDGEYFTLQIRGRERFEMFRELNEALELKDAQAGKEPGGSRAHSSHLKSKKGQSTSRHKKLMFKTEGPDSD
Chain of Transcriptional activator Myb (Homo sapiens) (P10242 whole entry, looked up): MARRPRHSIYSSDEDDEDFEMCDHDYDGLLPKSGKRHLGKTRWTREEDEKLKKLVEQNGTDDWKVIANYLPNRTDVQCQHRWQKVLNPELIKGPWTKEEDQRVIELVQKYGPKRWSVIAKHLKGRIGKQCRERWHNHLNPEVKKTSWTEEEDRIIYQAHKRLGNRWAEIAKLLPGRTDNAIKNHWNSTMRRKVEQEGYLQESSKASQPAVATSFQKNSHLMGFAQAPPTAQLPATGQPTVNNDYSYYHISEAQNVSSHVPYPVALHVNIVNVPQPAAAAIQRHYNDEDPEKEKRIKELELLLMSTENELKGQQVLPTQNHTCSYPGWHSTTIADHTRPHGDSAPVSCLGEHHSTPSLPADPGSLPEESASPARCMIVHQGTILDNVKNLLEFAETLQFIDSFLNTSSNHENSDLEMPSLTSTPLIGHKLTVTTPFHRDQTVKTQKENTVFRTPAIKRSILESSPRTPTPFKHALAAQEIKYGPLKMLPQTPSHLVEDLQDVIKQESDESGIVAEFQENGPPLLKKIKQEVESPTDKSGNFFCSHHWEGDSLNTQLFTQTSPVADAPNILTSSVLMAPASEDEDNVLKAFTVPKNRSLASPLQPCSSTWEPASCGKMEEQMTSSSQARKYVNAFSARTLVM
Chain of Hepatocyte nuclear factor 4-alpha (Homo sapiens) (P41235 whole entry, looked up): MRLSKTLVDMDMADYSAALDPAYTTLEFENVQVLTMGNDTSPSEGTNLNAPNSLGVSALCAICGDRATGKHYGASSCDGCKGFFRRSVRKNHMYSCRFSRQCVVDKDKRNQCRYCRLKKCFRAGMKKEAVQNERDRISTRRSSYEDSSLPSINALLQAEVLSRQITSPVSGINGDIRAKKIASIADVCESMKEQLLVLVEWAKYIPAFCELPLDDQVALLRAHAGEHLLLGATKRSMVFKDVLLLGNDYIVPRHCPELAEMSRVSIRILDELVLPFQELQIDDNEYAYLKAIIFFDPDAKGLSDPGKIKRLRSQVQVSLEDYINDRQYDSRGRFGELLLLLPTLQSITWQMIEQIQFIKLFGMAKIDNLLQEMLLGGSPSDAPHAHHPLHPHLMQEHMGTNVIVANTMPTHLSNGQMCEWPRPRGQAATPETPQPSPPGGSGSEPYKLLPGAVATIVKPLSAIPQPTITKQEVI
Chain of Myc proto-oncogene protein (Homo sapiens) (P01106 whole entry, looked up, the tested form may be a part): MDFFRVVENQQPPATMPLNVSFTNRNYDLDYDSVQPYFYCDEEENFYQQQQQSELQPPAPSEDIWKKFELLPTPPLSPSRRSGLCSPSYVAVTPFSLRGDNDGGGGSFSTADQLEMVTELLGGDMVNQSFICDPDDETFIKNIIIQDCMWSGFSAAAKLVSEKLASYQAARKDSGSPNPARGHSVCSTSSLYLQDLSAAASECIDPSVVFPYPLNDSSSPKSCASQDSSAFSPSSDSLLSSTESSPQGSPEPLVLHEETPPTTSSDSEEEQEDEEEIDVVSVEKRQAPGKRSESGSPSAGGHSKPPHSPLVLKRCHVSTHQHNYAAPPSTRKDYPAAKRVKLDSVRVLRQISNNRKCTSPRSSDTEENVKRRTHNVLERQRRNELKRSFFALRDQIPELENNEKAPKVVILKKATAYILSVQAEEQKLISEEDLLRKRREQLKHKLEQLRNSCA
Chain of Oxysterols receptor LXR-alpha (Homo sapiens) (Q13133 whole entry, looked up, the tested form may be a part): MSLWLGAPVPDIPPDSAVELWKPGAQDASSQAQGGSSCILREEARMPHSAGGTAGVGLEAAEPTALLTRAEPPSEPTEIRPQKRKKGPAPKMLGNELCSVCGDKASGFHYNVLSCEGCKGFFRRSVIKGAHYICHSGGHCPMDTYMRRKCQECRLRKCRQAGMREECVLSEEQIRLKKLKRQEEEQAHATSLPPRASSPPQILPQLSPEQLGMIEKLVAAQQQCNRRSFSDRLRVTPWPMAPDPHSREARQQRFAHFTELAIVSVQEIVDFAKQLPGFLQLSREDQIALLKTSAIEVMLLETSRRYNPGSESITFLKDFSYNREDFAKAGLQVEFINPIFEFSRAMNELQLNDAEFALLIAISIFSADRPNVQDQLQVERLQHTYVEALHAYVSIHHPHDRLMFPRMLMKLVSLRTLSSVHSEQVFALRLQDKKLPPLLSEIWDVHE
Chain of Nuclear respiratory factor 1 (Homo sapiens) (Q16656 whole entry, looked up): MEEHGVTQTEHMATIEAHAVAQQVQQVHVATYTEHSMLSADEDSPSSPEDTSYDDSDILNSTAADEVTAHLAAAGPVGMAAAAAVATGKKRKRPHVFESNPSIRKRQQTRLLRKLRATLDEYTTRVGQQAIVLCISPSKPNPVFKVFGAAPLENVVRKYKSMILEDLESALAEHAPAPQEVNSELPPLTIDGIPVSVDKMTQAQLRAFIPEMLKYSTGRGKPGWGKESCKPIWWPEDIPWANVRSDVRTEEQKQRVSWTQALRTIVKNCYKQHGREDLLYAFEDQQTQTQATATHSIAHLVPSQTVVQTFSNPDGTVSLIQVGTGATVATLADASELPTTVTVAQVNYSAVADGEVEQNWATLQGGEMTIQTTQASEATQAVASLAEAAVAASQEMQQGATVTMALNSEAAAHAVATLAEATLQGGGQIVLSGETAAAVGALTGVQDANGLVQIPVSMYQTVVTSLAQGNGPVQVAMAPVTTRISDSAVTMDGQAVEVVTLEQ
Chain of Glucocorticoid receptor (Homo sapiens) (P04150 whole entry, looked up, the tested form may be a part): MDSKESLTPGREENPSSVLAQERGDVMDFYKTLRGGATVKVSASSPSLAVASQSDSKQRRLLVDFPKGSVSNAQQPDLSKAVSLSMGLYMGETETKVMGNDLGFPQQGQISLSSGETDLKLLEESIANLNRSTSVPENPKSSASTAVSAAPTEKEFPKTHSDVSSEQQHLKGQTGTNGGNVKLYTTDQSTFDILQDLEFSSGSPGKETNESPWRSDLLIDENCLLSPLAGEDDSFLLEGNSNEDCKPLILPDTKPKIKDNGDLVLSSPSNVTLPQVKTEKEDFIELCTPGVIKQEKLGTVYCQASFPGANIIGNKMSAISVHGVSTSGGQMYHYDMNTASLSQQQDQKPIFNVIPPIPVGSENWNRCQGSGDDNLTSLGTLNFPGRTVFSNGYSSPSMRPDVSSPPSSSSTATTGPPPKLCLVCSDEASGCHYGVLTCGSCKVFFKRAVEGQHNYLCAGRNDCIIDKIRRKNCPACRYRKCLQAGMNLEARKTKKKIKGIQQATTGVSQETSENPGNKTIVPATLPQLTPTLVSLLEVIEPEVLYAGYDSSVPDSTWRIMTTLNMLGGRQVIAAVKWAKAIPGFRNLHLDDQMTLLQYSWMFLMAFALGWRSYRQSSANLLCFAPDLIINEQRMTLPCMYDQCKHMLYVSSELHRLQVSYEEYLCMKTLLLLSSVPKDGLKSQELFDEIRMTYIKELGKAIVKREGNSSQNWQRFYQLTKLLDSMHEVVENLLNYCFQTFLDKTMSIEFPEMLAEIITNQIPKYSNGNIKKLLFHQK
Chain of Nuclear receptor subfamily 4 group A member 2 (Homo sapiens) (P43354 whole entry, looked up, the tested form may be a part): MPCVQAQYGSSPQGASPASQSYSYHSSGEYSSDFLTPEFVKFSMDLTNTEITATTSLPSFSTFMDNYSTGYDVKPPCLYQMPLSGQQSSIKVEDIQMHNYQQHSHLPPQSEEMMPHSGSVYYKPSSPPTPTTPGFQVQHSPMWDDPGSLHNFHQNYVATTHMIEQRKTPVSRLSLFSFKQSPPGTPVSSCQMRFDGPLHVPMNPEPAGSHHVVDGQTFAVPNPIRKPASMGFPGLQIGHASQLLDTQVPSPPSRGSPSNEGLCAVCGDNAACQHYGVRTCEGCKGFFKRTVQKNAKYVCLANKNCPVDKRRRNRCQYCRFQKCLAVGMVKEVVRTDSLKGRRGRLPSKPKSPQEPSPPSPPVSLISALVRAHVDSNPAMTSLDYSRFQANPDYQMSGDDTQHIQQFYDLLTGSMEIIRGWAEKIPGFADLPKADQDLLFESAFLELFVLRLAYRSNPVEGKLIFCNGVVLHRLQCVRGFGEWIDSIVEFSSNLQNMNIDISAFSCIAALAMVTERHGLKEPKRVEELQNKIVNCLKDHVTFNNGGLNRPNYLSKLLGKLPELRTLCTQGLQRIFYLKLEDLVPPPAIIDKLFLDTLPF
Chain of Bile acid receptor (Homo sapiens) (Q96RI1 whole entry, looked up, the tested form may be a part): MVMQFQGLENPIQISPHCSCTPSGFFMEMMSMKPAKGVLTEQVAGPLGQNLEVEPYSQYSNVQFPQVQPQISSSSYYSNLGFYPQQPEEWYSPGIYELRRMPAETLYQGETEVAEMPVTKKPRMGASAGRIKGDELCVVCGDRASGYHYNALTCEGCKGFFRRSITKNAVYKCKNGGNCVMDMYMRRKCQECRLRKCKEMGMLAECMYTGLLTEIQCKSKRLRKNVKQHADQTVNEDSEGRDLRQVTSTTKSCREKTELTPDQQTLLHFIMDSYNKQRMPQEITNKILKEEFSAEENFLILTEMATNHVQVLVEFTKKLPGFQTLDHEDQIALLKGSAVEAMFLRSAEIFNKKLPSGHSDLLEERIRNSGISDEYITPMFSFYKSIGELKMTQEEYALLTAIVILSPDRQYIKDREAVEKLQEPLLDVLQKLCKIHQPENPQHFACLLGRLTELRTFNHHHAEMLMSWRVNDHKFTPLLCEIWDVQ

C=C(C)C(=O)OCC(F)(F)C(F)(F)C(F)(F)C(F)(F)C(F)(F)C(F)(F)C(F)(F)F
not listed: [16] | [17] | [18] | [19]
inactive: all other assays above

FC(F)(F)C(F)(F)C(F)(F)C(F)(F)C(F)(F)C(F)(F)C(F)(F)C(F)(F)CCS
not listed: [1] | [3] | [4] | [5] | [11] | [19]
inactive: all other assays above

CCCCOCCOCCOC(=O)CCCCC(=O)OCCOCCOCCCC
not listed: [2] | [3] | [12] | [18]
inactive: all other assays above

COC(=O)CCC(F)(F)C(F)(F)C(F)(F)C(F)(F)F
not listed: [1] | [2] | [3] | [5] | [11] | [17] | [18] | [19]
inactive: all other assays above

O=C(OCCOCCOCCOC(=O)c1ccccc1)c1ccccc1
not listed: [3] | [5] | [11] | [13] | [14] | [15] | [16] | [18]
inactive: all other assays above

CC(C)OC(=O)c1ccccc1C(=O)OC(C)C
inactive: [1] | [16] | [4] | [5] | [6] | [7] | [18] | [9] | [10]

COC(OC(C)=O)c1ccccc1 (stereo not given)
inactive: [1] | [19] | [6] | [7] | [9] | [10] | [11] | [12]

O=C(C=Cc1ccccc1)OCC=Cc1ccccc1
inactive: [3] | [19] | [4] | [17] | [6] | [7] | [18] | [12]
active: [10] 2.64 µM

CCCCCCS
not listed: [2] | [3] | [8] | [11] | [13] | [14] | [15] | [17]
inactive: all other assays above

Nc1ccc([N+](=O)[O-])cc1O
active: [10] 16.1 µM | [13] 20 µM
not listed: [1] | [3] | [11] | [19]
inactive: all other assays above

CCCCNc1ccccc1
not listed: [1] | [3] | [4] | [18]
inactive: all other assays above
